# This is part of a sample that, as a whole, favours compounds with a hit. Of some 83,000 tested, about 20% had one in any assay.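 Method: cells in 96-well plates; compound added at one concentration; 48 h incubation; percent growth measured; values under 10 scored active.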 Unmarked numbers belong to inactive results. Calls of active or inactive are those of the source.
# What was measured:
# Test in all cases: NCI-60 one-dose screen, 48 h (100 = growth as untreated, 0 = no growth, -100 = all killed)
# Settings in all cases: 10 µM unless noted
# SK-MEL-2 melanoma = tested on: SK-MEL-2 melanoma
# SN12C renal = tested on: SN12C renal
# UO-31 renal = tested on: UO-31 renal
# TK-10 renal = tested on: TK-10 renal
# ACHN renal = tested on: ACHN renal
# CAKI-1 renal = tested on: CAKI-1 renal
# A498 renal = tested on: A498 renal
# CCRF-CEM leukemia = tested on: CCRF-CEM leukemia
# MOLT-4 leukemia = tested on: MOLT-4 leukemia
# EKVX NSCLC = tested on: EKVX NSCLC
SMILES,growth (SK-MEL-2 melanoma),growth (SN12C renal),growth (UO-31 renal),growth (TK-10 renal),growth (ACHN renal),growth (CAKI-1 renal),growth (A498 renal),growth (CCRF-CEM leukemia),growth (MOLT-4 leukemia),growth (EKVX NSCLC) [%]
CN1CCN(c2ccc(Nc3c4ccccc4nc4ccccc34)cc2)CC1,106%,102%,97.5%,102%,102%,107%,112%,105%,97.5%,–
O=C(CCCCC(=O)N/N=C\c1ccccc1O)N/N=C\c1ccccc1O,75.6%,47.4%,19.3%,40.5%,13.2%,14.7%,–,–,14.6%,–
C=C(C)C1CC(O)C2(C)CCCC3C2C1CC(C)C3(C)CC/C(C)=C/C(O)C1CCC(=O)c2c(OC)cc(OC)cc21 (stereo not drawn),65.8%,59.2%,47.6%,55.6%,41.1%,48.5%,9.01% (active),25.7%,21.7%,–
COc1ccc(C(=O)c2sc3nc4c(c(-c5cccnc5)c3c2N)CCCC4)cc1OC,–,69.8%,63.8%,90%,77.1%,82.8%,48.1%,–,41.4%,–
C=C1C(=O)O[C@H]2[C@H]1CC/C(COC(=O)NCc1ccc(OC)c(OC)c1)=C\CC[C@@]1(C)O[C@@H]21,85.1%,–,56.7%,50.9%,6.25% (active),32.9%,86.9%,–,39.4%,65.9
FC(F)(F)c1nc2c(NCc3ccc(-c4ccccc4)cc3)cccc2[nH]1,–,88.4%,57.5%,79.2%,81.6%,73.7%,48.7%,44.8%,9% (active),–
O=C(COc1ccc(-c2nc3cc(Cl)c(Cl)cc3[nH]2)cc1)N=Nc1c(O)[nH]c2ccccc12,14.6%,-27.1% (active),99.7%,22.8%,25.6%,38.5%,-1.56% (active),16.1%,27%,–
Cc1cc(Nc2ccc(C)c(Cl)c2)n2nc(C(F)(F)F)nc2n1,60.8%,22.1%,-43.2% (active),-32.3% (active),-2.48% (active),-35.5% (active),91.9%,62%,74.1%,–
COc1cc(Nc2cc(C)nc(N3CCN(c4ccnc5cc(Cl)ccc45)CC3)n2)cc(OC)c1,26%,0.314% (active),-9.39% (active),17.9%,7.48% (active),10.8%,-12.5% (active),5.29% (active),5.97% (active),–
CCOc1cc2c(cc1OCC)C(c1cc(OC)c(O)cc1Cl)NCC2 (stereo not drawn),113%,96.7%,70.1%,88.2%,94.6%,115%,93.7%,108%,–,–
COc1cc(-c2nc3ccccc3[nH]2)ccc1OCC(=O)N=Nc1c(O)[nH]c2ccc(Cl)cc12,-47.4% (active),-73.4% (active),104%,-7.25% (active),31.4%,-66.4% (active),81.8%,-46.7% (active),-45.1% (active),–
COc1cc(-c2nc3cc(Cl)c(Cl)cc3[nH]2)ccc1OCC(=O)N=Nc1c(O)[nH]c2ccccc12,-80.7% (active),-69.7% (active),93.5%,-12% (active),20%,-46.8% (active),-45.9% (active),-44.8% (active),-50.7% (active),–
CCCCn1cnc2c(Sc3c([N+](=O)[O-])ncn3C)nc(N)nc21,112%,97.6%,69.1%,102%,99.8%,–,–,86.9%,49.5%,–
COc1cccc(/C=N/NC(=O)c2ccccc2Nc2ccnc(C(F)(F)F)c2)c1O,–,21.2%,7.6% (active),28.7%,5.22% (active),-2.16% (active),-13% (active),–,34.1%,10.5
C=CCSSc1ncnc2c1ncn2C1OC(CO)C(O)C1O (stereo not drawn),–,76.2%,36.5%,26%,25.3%,-2.6% (active),43.3%,–,13.2%,91.9
O=C1C=CC(=O)N1c1ccc2c(c1)Cc1cc(F)ccc1-2,107%,94.6%,80.6%,99%,92.6%,–,–,65.2%,43.7%,–
O=C(Cn1cccc(Nc2ccccc2)c1=O)Nc1ccccc1,121%,104%,91.6%,107%,103%,97.6%,65.6%,105%,110%,–
C=C1C(=O)O[C@H]2[C@H]1CC/C(C=Nc1ccc(C(F)(F)F)cc1N)=C\CC[C@@]1(C)O[C@@H]21,-18.3% (active),–,30.3%,1.36% (active),-38% (active),15.5%,46.8%,–,-3.3% (active),31.2
CS(=O)(=O)c1ccc(-n2nc(-c3ccc(Br)cc3)c3ccccc3c2=O)cc1,107%,102%,67.9%,105%,95.9%,98.7%,81.3%,97.1%,94%,–
Fc1ccc(CNc2cccc3[nH]c(C(F)(F)F)nc23)cc1,–,72.4%,84.8%,102%,96.2%,81.2%,39.7%,52.4%,41.7%,–
COc1cc(-c2nc3ccccc3[nH]2)ccc1OCc1nnc(-c2ccc(CC(C)C)cc2)o1,101%,89.9%,64.9%,115%,101%,96.3%,64%,84.9%,78.8%,–
Cc1cc(N2CCN(c3ccnc4cc(Cl)ccc34)CC2)nc(NC2CCCCC2)n1,33.1%,47.2%,6.25% (active),48.8%,40.6%,37.7%,-2.63% (active),1.71% (active),-14.9% (active),–
